Tg IFNy HTS = T. gondii growth inhibition under IFN-gamma | Toxoplasma gondii growth in IFN-gamma-treated host cells; stronger effect = lower value | activity change, negative = inhibition, % (concentration not given with the values) | actives 3.8% (n = 69,000); in the data active = activity change below about -70%, passing the limit was not always enough;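 also: host cells are HeLa cells infected with Toxoplasma gondii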
* hit, by the source's call; ! = repeats disagree. The sample as a whole holds a higher share of hits than the screen did.

SMILES	Tg IFNy HTS
COc1ccccc1OC1CN(Cc2nccn2C)C1	-1
Cc1nc(-c2ccccn2)nc(N(C)c2ccccc2)c1Cl	-101*
COc1ccc(S(=O)(=O)NCc2nc(-c3cccc(Cl)c3)oc2C)cc1	-18
CCCCOc1ccc(C(=O)NCCc2csc(-c3cccc(F)c3)n2)cc1	-81*
Cc1ccc(C(=O)N2CCc3c(CNc4ncccn4)nn(C)c3C2)cc1F	3
NC(=O)N1CCCC(C(=O)NC2(CN3CCCC3)CCCCC2)C1 (configuration not stated)	1
N#C[C@@H]1[C@H](c2ccccc2-c2cccc(F)c2)[C@H](CO)N1C(=O)CN1CCOCC1	6
NC(=O)CN1CCOCCOCCN(CC(N)=O)CCOCC1	-71*
COc1ccc(CSc2nc(C)cc(C)c2C#N)cc1	-21
Cc1nccn1-c1ccc(CNC(=O)CCC(=O)NC2CCCC2)cc1	1
Cc1noc(C)c1C(=O)OCc1ccc(-c2ccc(F)cc2F)o1	28
O=C(Cn1c(=O)ccc2cc(S(=O)(=O)N3CCCC3)ccc21)Nc1ccccc1F	102
CN(Cc1cc(-c2ccccn2)no1)C(=O)C1(c2ccccc2F)CC1	-2
CCc1ccc(Nc2nc(C(=O)N3CCCCCC3)nc3ccccc23)cc1	-61
COc1ccc(-c2nc(C(=O)N(C)Cc3nnc(-c4ccccc4)o3)cs2)cc1	-13
Cc1ccc(SCCC(=O)c2ccc(Cl)cc2)cc1	-10
CC(C)(C)c1cc(CN2CC[C@@]3(O)CCCC[C@H]3C2)[nH]n1	0
CC(C)CN1C(=O)NC(C)(c2ccc(F)cc2)C1=O (configuration not stated)	4
CC(C)CNC(=O)c1nc(-c2ccc(Cl)cc2)n2c1CCCCC2	-100*
COCCN(Cc1ccco1)c1nc(-c2ccc(OC)cc2)nc2ccccc12	-26
COc1ccc(Oc2cccc(Oc3ccc(OC)cc3)c2C#N)cc1	-2
CO[C@@H]1CCN(Cc2ccoc2)[C@H]1Cc1ccccc1	14
CN(C)C(=O)CCCn1cnc(-c2ccccc2)c1-c1cc2ccccc2[nH]1	-6
CO[C@@H](CN(C)Cc1cc(F)ccc1F)[C@@H](C)CN([C@@H](C)CO)S(=O)(=O)c1ccc(C)cc1	-50
CCc1nc(CN(C)C(=O)c2cc(-c3ccccc3)no2)no1	6
SMILES	Tg IFNy HTS
CCCN1CCC2(CC1)NC(=O)N(CC1CCN(C(=O)c3snnc3CC)CC1)C2=O	28
COc1cccc(-c2nc3c(s2)CN(S(=O)(=O)c2cccc(C)c2)CC3)c1	-105*
COc1ccc(-c2cn3cc(C)ccc3n2)cc1	317
Cc1cc(CN(Cc2sccc2C)C2CCCC2)n[nH]1	3
CC1CCCCN1S(=O)(=O)c1ccc2c(c1)CCC(=O)N2CC(=O)NCc1ccc(N(C)C)cc1 (configuration not stated)	40
COc1ccc2c(c1)O[C@H]1c3ccc(OC)cc3OC[C@@H]21	-21
COc1cccc(C#Cc2ccc3c(c2)O[C@H](CN(C)C(=O)CN2CCOCC2)[C@@H](C)CN([C@@H](C)CO)S3(=O)=O)c1	-50
Cc1ccc(-c2nc3c(s2)CN(C(=O)Nc2cc(C)ccc2C)CC3)cc1	-35
COc1ccc(S(=O)(=O)Nc2ccc3c(c2)C(=O)N([C@@H](C)CO)C[C@H](C)[C@@H](CN(C)S(=O)(=O)c2ccc(Cl)cc2)OCCCC[C@@H](C)O3)cc1	-113*
Cc1nccnc1-c1ccnn1C(=O)Nc1cc(Cl)cc(Cl)c1	-82*
N#Cc1cc(Br)c(OCc2c(F)cccc2Cl)c(Br)c1	-78*
CC(=O)NC(Cc1c[nH]c2ccccc12)C(=O)OCc1cc(C(F)(F)F)cc(C(F)(F)F)c1 (configuration not stated)	15
O=C(O)c1ccccc1Nc1ccccc1	-13
c1cnc(N2CCOCC3(CCN(Cc4cccs4)CC3)C2)nc1	58
CCCC(C)c1nnc(NC(=O)c2ccccc2-c2ncn[nH]2)s1 (configuration not stated)	-2
C=C1CC[C@H](O)C/C1=C/C=C1\CCC[C@]2(C)[C@@H]([C@H](C)CCCC(C)C)CC[C@@H]12	-75*
CSc1cccc(NC(=S)N2CCCCC2CCN2CCOCC2)c1 (configuration not stated)	15
